Assay results taken from PubChem BioAssay (NCI).
About 83,000 compounds went through this panel and 20% of them were active in at least one assay; those are over-represented in the sample as a whole.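 Interpretation: 100, growth as untreated; towards 0, rising growth inhibition; 0, no net growth; 0 to -100, cell death. Compounds scoring below 10 were considered active.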 A number with no mark means an inactive call. The source made the active and inactive calls.

Key:
Test in all cases: NCI-60 one-dose screen, 48 h (100 = growth as untreated, 0 = no growth, -100 = all killed)
Settings in all cases: 10 µM unless noted
RPMI-8226 leukemia = tested on: RPMI-8226 leukemia
OVCAR-8 ovarian = tested on: OVCAR-8 ovarian
OVCAR-5 ovarian = tested on: OVCAR-5 ovarian
OVCAR-4 ovarian = tested on: OVCAR-4 ovarian
SK-OV-3 ovarian = tested on: SK-OV-3 ovarian
IGROV1 ovarian = tested on: IGROV1 ovarian
OVCAR-3 ovarian = tested on: OVCAR-3 ovarian
HS 578T breast = tested on: HS 578T breast
NCI/ADR-RES ovarian = tested on: NCI/ADR-RES ovarian
T-47D breast = tested on: T-47D breast
MDA-MB-435 melanoma = tested on: MDA-MB-435 melanoma
SW-620 colon = tested on: SW-620 colon
MCF7 breast = tested on: MCF7 breast
HCT-116 colon = tested on: HCT-116 colon
HCC-2998 colon = tested on: HCC-2998 colon
KM12 colon = tested on: KM12 colon
MDA-MB-468 breast = tested on: MDA-MB-468 breast
BT-549 breast = tested on: BT-549 breast
SR leukemia = tested on: SR leukemia

SMILES | growth (RPMI-8226 leukemia) | growth (OVCAR-8 ovarian) | growth (OVCAR-5 ovarian) | growth (OVCAR-4 ovarian) | growth (SK-OV-3 ovarian) | growth (IGROV1 ovarian) | growth (OVCAR-3 ovarian) | growth (HS 578T breast) | growth (NCI/ADR-RES ovarian) | growth (T-47D breast) | growth (MDA-MB-435 melanoma) | growth (SW-620 colon) | growth (MCF7 breast) | growth (HCT-116 colon) | growth (HCC-2998 colon) | growth (KM12 colon) | growth (MDA-MB-468 breast) | growth (BT-549 breast) | growth (SR leukemia)
COc1ccc(C(=O)/C=C/c2cccc(Cl)c2)cc1S(N)(=O)=O | -5.22% (active) | -70.3% (active) | -17.8% (active) | 46.4% | 49.8% | 6.51% (active) | -58.8% (active) | 95.4% | 14.3% | -53.8% (active) | 14% | -19.9% (active) | -67% (active) | -64.2% (active) | 1.16% (active) | -57.9% (active) | -53.8% (active) |  | 
COc1cc2c(c(OC)c1OC)C(=O)CC(c1cccc(NC(=O)c3cccc([N+](=O)[O-])c3)c1)O2 (configuration not stated) | 8.29% (active) | 10.2% | 79.3% | 27.1% | 64.2% | 27% | 19.4% | 25.1% | 14.5% | 18.6% | -16.8% (active) | 34.9% | 12.3% | 16.4% | 76.4% | 2.26% (active) | 8.62% (active) | -7.24% (active) | 
N#Cc1c(NCc2ccccc2)n[nH]c1Nc1ccccc1 | 37.3% | 61.1% | 84.4% | 52.9% | 68% | 89.6% | 66.8% | 84.6% | 59.9% | 17.2% | 56.6% | 62.7% | 41.6% | 33.1% | 99.7% | 55.7% | 59.8% |  | 
COCOc1cc2oc(C(=O)N[C@@H](Cc3ccccc3)C(O)C(=O)NCc3ccccc3)c(C)c(=O)c2cc1OCOC (some centres not stated) | 99.3% | 22.2% | 91.8% | 43.9% | 33.4% | 101% | 99% | 71.4% | 98.5% | 98% | 38.9% | 103% | 67.5% | -15.3% (active) | 114% | 64.8% | 79.9% | 95.9% | 
CCN(CC)C(=O)N/C(N)=N/c1nc2ccccc2s1 | 31.5% | 55.5% |  | 22.2% | 71.9% | 72.1% | 68.2% |  | 23.3% | 12.6% | 37.5% |  | 37.6% | 43.4% | 88.2% | 73.9% | 5.79% (active) | 16.5% | 32%
NC(=S)Nc1cccc(NC(N)=S)c1 | 109% | 94% | 104% | 94.6% | 126% | 97.5% | 88.5% | 105% | 97.6% | 86.8% | 97.3% | 107% | 91.7% | 107% | 117% | 87.6% | 86.5% | 115% | 
NS(=O)(=O)c1ccc(-n2cc(-c3cccc(NC(=O)c4cc(N5CCOCC5)cc(C(F)(F)F)c4)c3)nn2)cc1 | 98.8% | 5.31% (active) | 108% | 48.3% | 31.2% | 72.9% | 69% | 47.9% | 98.5% | 47% | 85.9% | 105% | 72.9% | 87.2% | 88.1% | 79% |  |  | 
COc1cccc(COc2ccc(NC(=O)Nc3ccc(Cl)c(C(F)(F)F)c3)cc2)c1 | 13.5% | 31.9% | 69.8% | 45.2% | 35.6% | 25.8% | 27.6% | 26.7% | 47.1% | 19.5% | 58.9% | 49.3% | 24.3% | 18.8% | 46.8% | 6.06% (active) | 2.67% (active) | 37.9% | 
COc1cc2c(c(OC)c1OC)C(=O)CC(c1cccc(NC(=O)c3cccc(NC(=O)[C@H](C)NC(=O)OC(C)(C)C)c3)c1)O2 (some centres not stated) | 36.5% | 28.2% | 123% | 51.8% | 91.9% | 65.3% | 52.9% | 73.6% | 80% | 19.8% | 65.6% | 86.9% | 39.3% | 41.2% | 105% | 41.2% | 58.1% | 36.9% | 
CC1(C)CC[C@]2(C(=O)O)CC[C@]3(C)C(=CCC4[C@@]5(C)C[C@@H](O)[C@@H]6OC(c7ccco7)OC[C@@]6(C)C5CC[C@]43C)C2C1 (some centres not stated) | 15% | 26.9% |  | 47.9% |  | 31.6% | 20.5% | 31.2% | 35.6% | 46.4% | 12.2% | 23.6% | 21% | 11.8% | 34% | 17.3% |  | 13.9% | 18.2%
